In PubChem BioAssay one finds composite z-score and z-score data, which are given here for 5 compounds.

For experiment [1], the system named is Wnt5a (protein binding on small-molecule microarray). The experiment is described as follows: small molecules binding Wnt5a protein – biophysical, small-molecule microarray, 635/667 nm fluorescence, primary screen (AID 1142).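 Also: fluorescence read at 667 nm with signal to noise per printed feature.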 As to conditions: 635 nm fluorescence, higher = more signal.
The nature of experiment [2]: ATP-based viability of Huh7 replicon cells – cell-based, CellTiter-Glo luminescence, basal, 48 h, cytotoxicity control for HCV replication inhibitor project, primary screen (AID 1143).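 Also: Huh7 hepatoma cells carrying a hepatitis C replication reporter with no stimulus; test concentration not given here.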 The note with it: higher = more signal, called active from +8 up or from −8 down. Background: In antiviral work, replicon cells carry a viral genome segment that copies itself.
Experiment [3] can be described thus: Pseudomonas biofilm growth suppression – PAO1 strain, BacTiter-Glo luminescence, LB-PBS, primary screen (AID 1144). As to conditions: P. aeruginosa PAO1 biofilm, 12 h, higher = more signal.
The nature of experiment [4]: basal CRE-LacZ reporter activity in PC12 – cell-based, unstimulated, primary screen (AID 1145). The note with it: no forskolin, luminescence, 4.5 h, higher = more signal, called active from +8 up or from −8 down.
A short description of experiment [5]: forskolin-driven CRE-LacZ activity in PC12 – cell-based, CRE-LacZ reporter, forskolin-stimulated, primary screen (AID 1146).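 Also: PC12 cells with 6xCRE LacZ reporter stimulated by forskolin 10 µM; beta-galactosidase reporter signal reflecting CREB driven transcription.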 As to conditions: luminescence, 4.5 h, higher = more signal, called active from +8 up or from −8 down.
The target of experiment [6] is Streptavidin (Streptomyces avidinii) (UniProt P22629). The experiment is described as follows: compounds binding control protein streptavidin – biophysical, small-molecule microarray, 635/667 nm fluorescence, artefact control for SMM compound annotation, primary screen (AID 1147).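 Also: signal reflects streptavidin binding to arrayed compounds as a control protein.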 The note with it: higher = more signal.
Experiment [7] in a line: probe aInhba binding on compound microarray – biochemical, small-molecule microarray, 635/667 nm fluorescence, primary screen (AID 1148).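 Also: score merges 667nm spot fluorescence with signal-to-noise for antibody binding to printed compounds.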 The note with it: higher = more signal.
Experiment [8] concerns the target Torsin-1A (Homo sapiens) (UniProt O14656). Kind of experiment: TOR1A wild-type binding on microarray – cell lysate, small-molecule microarray, lysate, 635/667 nm, primary screen (AID 1149). As to conditions: COS7 hTOR1A-WT lysate, 635 nm fluorescence, higher = more signal.
Experiment [9] shares this target. The experiment is described as follows: torsin A mutant lysate binding on microarrays – cell lysate, small-molecule microarray, COS7 lysate, 635/667 nm fluorescence, primary screen (AID 1150).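 Also: score pools 667 nm emission and signal to noise measuring lysate protein binding.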 The note with it: COS7 hTOR1A mutant lysate, 635 nm fluorescence, higher = more signal.
The test system of experiment [10] is Sonic hedgehog protein (Shh). Kind of experiment: Sonic hedgehog microarray binding compounds – biochemical, small-molecule microarray, 635/667 nm fluorescence, primary screen (AID 1151).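 Also: Shh protein binding to compounds spotted on small-molecule microarray slides; score combines spot fluorescence intensity with signal-to-noise across triplicate slides.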 The note with it: 635 nm fluorescence, higher = more signal.
A short description of experiment [11]: optical density shifts of acrAB sulA E. coli – strain DRC41, OD650, 48 h, E. coli filamentation inducer project, primary screen (AID 1152).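 Also: E. coli MC1000 strain DRC41 lacking acrAB efflux pump and sulA.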 As to conditions: higher = more signal, called active from +8 up or from −8 down.
The nature of experiment [12]: probe aLefty1 binding on compound microarray – biochemical, small-molecule microarray, 635/667 nm fluorescence, primary screen (AID 1153).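 Also: score merges spot fluorescence with signal-to-noise ratio from the scanned slide images.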 The note with it: higher = more signal.
The nature of experiment [13]: plasmodial surface anion channel blockers, osmotic lysis – cell-based, P. falciparum Indochina, OD700, 1 h, primary screen (AID 1154). The note with it: P. falciparum Indochina infected RBC osmotic lysis, higher = more signal, called active from +8 up or from −8 down.
Experiment [14] is described as follows: plasmodial surface anion channel blockers, osmotic lysis – cell-based, P. falciparum Indochina, OD700, 2 h, primary screen (AID 1155).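 Also: lysis reports solute entry through the parasite surface anion channel PSAC.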 As to conditions: P. falciparum Indochina infected erythrocytes, higher = more signal, called active from +8 up or from −8 down.
Experiment [15] can be described thus: changes in parasitized red cell lysis, either direction – P. falciparum Indochina, OD700, 3 h, PSAC antagonist project, primary screen (AID 1156). The note with it: P. falciparum-infected erythrocytes, osmotic lysis, higher = more signal, called active from +8 up or from −8 down.
Experiment [16] can be described thus: plasmodial surface anion channel blockers, osmotic lysis – cell-based, P. falciparum Indochina, OD700, 18 h, primary screen (AID 1157). The note with it: P. falciparum Indochina infected erythrocytes, osmotic lysis OD700, 18 h; higher = more signal, called active from +8 up or from −8 down.
Experiment [17] can be described thus: S6 kinase pathway phospho-S6 level changes – cell-based, A549, cytoblot, luminescence, serum-stimulated, primary screen (AID 1158).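 Also: serum-stimulated A549 lung adenocarcinoma cells; signal is phosphorylated S6 detected by cytoblot immunostaining with HRP secondary.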 As to conditions: 5 h, higher = more signal.
Experiment [18] deals with NADPH oxidase 2 (Homo sapiens) (UniProt P04839). Kind of experiment: compounds shifting NOX2 Amplex Red fluorescence – cell-based, HEK293-NOX2, PMA-stimulated, NOX inhibitor project, primary screen (AID 1159). Also: test concentration not given here. As to conditions: 45 min, higher = more signal, called active from +8 up or from −8 down.
Experiment [19] has as its target NADPH oxidase 4 (Homo sapiens) (UniProt Q9NPH5). Kind of experiment: compounds shifting NOX4 Amplex Red fluorescence – cell-based, HEK293-NOX4, tetracycline-induced, NOX inhibitor project, primary screen (AID 1160). The note with it: HEK293-NOX4, Amplex Red H2O2 fluorescence, 45 min; higher = more signal, called active from +8 up or from −8 down.
For experiment [20], the target named is NADPH oxidase 5 (Homo sapiens) (UniProt Q96PH1). Kind of experiment: compounds shifting NOX5 Amplex Red fluorescence – cell-based, HEK293-NOX5, NOX inhibitor project, primary screen (AID 1161). The note with it: HEK293-NOX5, ionomycin, 45 min, higher = more signal.

Active and inactive are the calls of the source. Unless noted, no rule for the calls is given here.

Chain of NADPH oxidase 2 (Homo sapiens) (P04839 whole entry, looked up): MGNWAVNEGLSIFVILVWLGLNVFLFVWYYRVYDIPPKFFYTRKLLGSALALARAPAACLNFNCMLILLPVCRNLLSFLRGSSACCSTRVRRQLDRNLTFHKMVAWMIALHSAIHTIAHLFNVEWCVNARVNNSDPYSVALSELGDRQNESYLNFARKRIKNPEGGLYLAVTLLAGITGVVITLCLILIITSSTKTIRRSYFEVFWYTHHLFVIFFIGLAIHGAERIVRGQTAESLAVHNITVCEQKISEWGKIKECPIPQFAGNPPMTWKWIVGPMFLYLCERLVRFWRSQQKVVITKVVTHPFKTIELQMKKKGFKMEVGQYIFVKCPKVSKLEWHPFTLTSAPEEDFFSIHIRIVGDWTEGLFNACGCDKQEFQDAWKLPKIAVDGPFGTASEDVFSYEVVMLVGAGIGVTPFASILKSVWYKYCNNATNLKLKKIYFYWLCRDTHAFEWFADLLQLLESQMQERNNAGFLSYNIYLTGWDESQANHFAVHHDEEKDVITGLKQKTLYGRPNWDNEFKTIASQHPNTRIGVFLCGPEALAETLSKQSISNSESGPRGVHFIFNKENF
Chain of NADPH oxidase 5 (Homo sapiens) (Q96PH1 whole entry, looked up): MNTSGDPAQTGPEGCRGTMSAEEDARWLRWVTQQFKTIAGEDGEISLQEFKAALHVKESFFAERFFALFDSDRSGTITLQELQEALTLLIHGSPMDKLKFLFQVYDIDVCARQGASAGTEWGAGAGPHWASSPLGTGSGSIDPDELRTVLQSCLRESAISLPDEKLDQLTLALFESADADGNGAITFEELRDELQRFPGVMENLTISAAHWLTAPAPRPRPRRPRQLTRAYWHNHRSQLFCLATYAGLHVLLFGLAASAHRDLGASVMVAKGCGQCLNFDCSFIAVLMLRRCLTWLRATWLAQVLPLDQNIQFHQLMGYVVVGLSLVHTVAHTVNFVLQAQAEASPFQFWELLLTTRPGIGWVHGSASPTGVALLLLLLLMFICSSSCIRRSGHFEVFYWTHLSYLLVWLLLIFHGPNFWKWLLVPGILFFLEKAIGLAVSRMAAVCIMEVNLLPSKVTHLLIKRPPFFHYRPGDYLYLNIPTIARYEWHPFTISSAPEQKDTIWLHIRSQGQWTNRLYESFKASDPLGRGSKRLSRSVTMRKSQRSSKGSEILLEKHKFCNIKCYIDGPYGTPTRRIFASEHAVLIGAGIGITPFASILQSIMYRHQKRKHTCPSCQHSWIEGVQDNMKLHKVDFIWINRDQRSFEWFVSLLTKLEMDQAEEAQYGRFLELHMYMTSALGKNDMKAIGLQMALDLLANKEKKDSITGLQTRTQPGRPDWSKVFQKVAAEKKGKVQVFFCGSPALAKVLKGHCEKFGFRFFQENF
Chain of Torsin-1A (Homo sapiens) (O14656 whole entry, looked up): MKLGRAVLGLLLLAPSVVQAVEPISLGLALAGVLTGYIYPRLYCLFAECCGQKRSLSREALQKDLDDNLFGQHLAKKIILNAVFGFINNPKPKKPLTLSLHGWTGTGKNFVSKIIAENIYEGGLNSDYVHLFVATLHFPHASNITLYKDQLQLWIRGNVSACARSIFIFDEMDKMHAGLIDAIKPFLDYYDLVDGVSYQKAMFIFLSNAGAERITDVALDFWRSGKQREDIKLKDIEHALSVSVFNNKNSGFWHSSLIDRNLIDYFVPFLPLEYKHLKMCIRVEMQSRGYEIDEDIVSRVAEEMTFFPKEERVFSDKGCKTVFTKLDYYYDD
Chain of NADPH oxidase 4 (Homo sapiens) (Q9NPH5 whole entry, looked up): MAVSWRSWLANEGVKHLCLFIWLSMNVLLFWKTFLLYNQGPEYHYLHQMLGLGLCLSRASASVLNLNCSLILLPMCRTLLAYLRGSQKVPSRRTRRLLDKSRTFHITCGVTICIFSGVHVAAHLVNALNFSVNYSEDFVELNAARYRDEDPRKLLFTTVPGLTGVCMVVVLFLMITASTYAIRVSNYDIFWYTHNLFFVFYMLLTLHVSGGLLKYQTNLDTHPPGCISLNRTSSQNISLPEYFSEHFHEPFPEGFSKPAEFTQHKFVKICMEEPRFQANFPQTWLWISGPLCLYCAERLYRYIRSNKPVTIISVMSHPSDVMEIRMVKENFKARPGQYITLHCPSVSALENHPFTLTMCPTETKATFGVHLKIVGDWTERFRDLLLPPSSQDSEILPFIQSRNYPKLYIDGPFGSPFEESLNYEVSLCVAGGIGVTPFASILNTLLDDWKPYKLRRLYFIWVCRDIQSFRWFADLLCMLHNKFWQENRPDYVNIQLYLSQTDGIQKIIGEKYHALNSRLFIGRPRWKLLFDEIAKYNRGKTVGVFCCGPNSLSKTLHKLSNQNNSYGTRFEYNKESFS
Chain of Streptavidin (Streptomyces avidinii) (P22629 whole entry, looked up): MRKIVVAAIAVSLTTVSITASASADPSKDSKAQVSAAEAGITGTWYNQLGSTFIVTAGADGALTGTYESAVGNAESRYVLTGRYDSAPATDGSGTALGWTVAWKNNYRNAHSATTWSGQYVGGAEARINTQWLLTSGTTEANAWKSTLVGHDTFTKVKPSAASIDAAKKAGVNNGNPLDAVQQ

For `CCOC(=O)CCN1C(=O)[C@H]2[C@H]3[C@H](O)[C@H](O)CC(=NNC(=O)OCc4ccc(OC)cc4)[C@H]3CC[C@H]2C1=O`, the composite z-score in [1] was -0.169; in experiment [6], -0.0807; in [7] it was -0.257; with Torsin-1A (Homo sapiens) [8], 0.306; with Torsin-1A (Homo sapiens) [9], 0.111; in [10], 0.236. Also, the composite z-score in experiment [12] was -0.0109. In addition, the z-score in experiment [2] is -0.401 (inactive); in experiment [3], 0.136 (inactive); in experiment [4], 0.523 (inactive); in experiment [5], -0.139 (inactive); in experiment [11], -0.448 (inactive); in experiment [13] it was 0.519 (inactive). Further, the z-score in experiment [14] is -0.0212 (inactive); in experiment [15], 0.0927 (inactive); in experiment [16] it was 0.0103 (inactive); in experiment [17], -0.528; in experiment [18], 1.67 (inactive); in experiment [19] it was 0.619 (inactive). For the same compound, the z-score in experiment [20] is 0.937.

Turning to `COC(=O)CC=C[C@@H](C)[C@@H](C=NOC(C)CN1CCCCc2nc(C)c(C)cc21)NS(=O)(=O)c1ccc(C)cc1` (stereo not given in full), the composite z-score in experiment [1] is 0.104; in [6], -0.343; in experiment [7], -0.0221; with Torsin-1A (Homo sapiens) [8], 1.05; in the experiment with Torsin-1A (Homo sapiens) [9], 0.705; in experiment [10], 0.56. This compound showed a composite z-score in [12] of 0.236. The z-score in experiment [2] was 0.453 (inactive); in experiment [3], 0.89 (inactive); in [4], -0.882 (inactive); in [5], 0.877 (inactive); in experiment [11], 0.599 (inactive); in [13], -0.193 (inactive). Also, the z-score in [14] is 0.36 (inactive); in experiment [15] it was 0.151 (inactive); in experiment [16], 0.0733 (inactive); in experiment [17] it was -0.134; in experiment [18] it was -0.397 (inactive); in [19], 0.339 (inactive). Also, in experiment [20], the z-score worked out at 0.266.

On to `CC(C)=CCCC(C)=CCON=C1C[C@@H](O)[C@@H](O)[C@@H]2[C@@H]3C(=O)N(Cc4ccc5c(c4)OCO5)C(=O)[C@@H]3CC[C@H]12`, for which the composite z-score in experiment [1] is 0.352; in experiment [6], 0.133; in experiment [7], -0.0332; with Torsin-1A (Homo sapiens) [8], 0.46; with Torsin-1A (Homo sapiens) [9], 0.724; in experiment [10] it was 0.728. Besides, the composite z-score in experiment [12] is -0.202. Moreover, the z-score in experiment [2] is -1.61 (inactive); in [3] it was 0.802 (inactive); in [4], -0.295 (inactive); in experiment [5], 0.489 (inactive); in experiment [11], -0.171 (inactive); in experiment [13] it was 11.1 (active). Also, the z-score was 1.73 (inactive) in experiment [14]; 1.64 (inactive) in experiment [15]; 0.844 (inactive) in experiment [16]; -0.429 in [17]; -0.344 (inactive) in experiment [18]; -2.35 (inactive) in experiment [19]. The z-score in [20] is -4.13.

For `CC(C)CON=C1C[C@@H](O)[C@@H](O)[C@@H]2[C@@H]3C(=O)N(C(C)(C)C)C(=O)[C@@H]3CC[C@@H]12`, the composite z-score in experiment [1] is 0.167; in [6], 0.0099; in [7], -0.261; with Torsin-1A (Homo sapiens) [8], 3.07; in the experiment with Torsin-1A (Homo sapiens) [9] it was 3.23; in [10], 1.28. Moreover, the composite z-score in [12] is -0.268. Also, the z-score in [2] was -2.95 (inactive); in [3] it was -0.811 (inactive); in [4], 1.7 (inactive); in experiment [5], 0.549 (inactive); in [11], -1.53 (inactive); in [13], 0.778 (inactive). Further, the z-score was -0.692 (inactive) in experiment [14]; 0.695 (inactive) in experiment [15]; -2.29 (inactive) in [16]; 1.13 in experiment [17]; 0.571 (inactive) in experiment [18]; -0.75 (inactive) in experiment [19]. Also, the z-score in [20] was -2.22.

Consider `CC(CCN1CCCc2nc(C)c(C)cc21)=NO[C@@H](C)c1cn([C@H](CO)Cc2ccccc2)nn1`, for which the composite z-score in experiment [1] turned out to be 0.0241; in [6], 0.525; in experiment [7], 0.153; with Torsin-1A (Homo sapiens) [8] it was 0.639; with Torsin-1A (Homo sapiens) [9] it was 0.686; in experiment [10] it was 0.71. Further, in experiment [12], the composite z-score was -0.193. Besides, the z-score is -0.0864 (inactive) in experiment [2]; 0.0842 (inactive) in [3]; -1.21 (inactive) in [4]; -0.82 (inactive) in experiment [5]; 1.15 (inactive) in experiment [11]; 0.202 (inactive) in experiment [13]. Moreover, the z-score in [14] was 0.0178 (inactive); in experiment [15], 0.0882 (inactive); in experiment [16] it was 0.392 (inactive); in [17], 0.137; in experiment [18] it was -0.588 (inactive); in experiment [19], 0.313 (inactive). Further, the z-score in experiment [20] amounted to 0.351.
